Reference: PubChem BioAssay AID1415 (NMMLSC, 2008)
In all, about 220,000 compounds went through this assay and about 710 (0.32%) were called active. The entries come from a sample that favours actives as a whole. Values without a mark were called inactive. Rule as the data show it: active = binding response below about 49% or above about 150%; inactive = in between.

target: Guanine nucleotide-binding protein G(o) subunit alpha (Homo sapiens) (UniProt P09471); assay: modulators of RGS4 binding to Galphao, primary screen, biochemical, multiplexed bead flow cytometry (AID 1415); settings: at 10 µM, actives lie on both sides;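 also: fluorescent Galphao activated with aluminum fluoride binding bead-coupled RGS4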
Sequence (P09471 whole entry, looked up): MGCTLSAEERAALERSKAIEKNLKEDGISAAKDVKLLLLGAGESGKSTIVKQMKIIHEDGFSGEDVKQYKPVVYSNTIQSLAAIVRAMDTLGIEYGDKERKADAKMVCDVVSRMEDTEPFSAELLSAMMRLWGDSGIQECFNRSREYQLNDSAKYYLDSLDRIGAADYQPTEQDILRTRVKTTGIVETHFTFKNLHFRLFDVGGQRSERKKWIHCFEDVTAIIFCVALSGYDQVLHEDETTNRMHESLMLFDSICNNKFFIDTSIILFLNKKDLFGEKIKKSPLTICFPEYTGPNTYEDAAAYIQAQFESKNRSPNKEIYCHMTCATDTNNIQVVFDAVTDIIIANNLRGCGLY

Structure (SMILES) | binding response (% of control)
CC(C)=CCC/C(C)=C/C(=O)O | 92.6%
O=C(Nc1ccc(F)cc1)C1CCN(C(=O)c2ccc([N+](=O)[O-])cc2)CC1 | 99.8%
O=C(CSc1ccc2nnc(-c3ccccc3)n2n1)N1CCCc2ccccc21 | 156% [activator] (active)
C/C=C\C=C\C(=O)N1CC2(CC(c3cccc(NC(=O)/C(C)=C\C)c3)=NO2)C[C@H]1C(N)=O (stereo not given in full) | 103%
O=C(CSc1ccc([N+](=O)[O-])cn1)Nc1ccc(N2CCOCC2)c(Cl)c1 | 94.7%
O=C(CNCc1cccs1)Nc1cc(S(=O)(=O)N2CCCC2)ccc1Cl | 103%
CC1CCN(C(=S)NC2CC3CCC2C3)CC1 (stereo not given) | 107%
COc1ccc(C2CC(c3ccccc3)Nc3ncnn32)cc1 (stereo not given) | 99.7%
Cc1cc(N2CCOCC2)nc(-c2ccc(Br)cc2)n1 | 95.9%
CCOC(=O)C1Cn2c(nc3c(c2=O)C(C)(CC)Cc2ccccc2-3)S1 (stereo not given) | 93%
N#Cc1ccc(CSc2nnc3ccccn23)cc1 | 101%
O=C(NC1CCc2ccccc21)C12CN(Cc3ccccc3)CC1C(c1cccc([N+](=O)[O-])c1)=NO2 (stereo not given) | 99.7%
CC(C)Oc1ccc(CC(=O)NNC(=S)Nc2ccc(Br)cc2)cc1 | 99.3%
CC(=O)c1cc(-c2ccccc2)n(CC(=O)NC2CCCCC2)c1C | 94.2%
Nc1ccccc1Sc1cc(Cl)nnc1Cl | 97.6%
Cc1cc(C)cc(N(C(C)C(=O)Nc2c(C)n(C)n(-c3ccccc3)c2=O)S(C)(=O)=O)c1 (stereo not given) | 102%
COc1ccc(CCNS(=O)(=O)c2cccc3cccnc23)cc1OC | 97.9%
Cc1ccc(C(=O)Nc2nc(N)n(-c3ccccc3)n2)cc1 | 103%
O=C(COc1ccccc1)N1CCc2ccccc2C1 | 103%
CC(=O)Nc1ccc(/C=N/NC(=O)c2cccs2)cc1 | 99.4%
O=C(Nc1cc(Cl)cc(Cl)c1)C(NCCCO)c1ccccc1 (stereo not given) | 102%
CCC(=O)NC(Nc1cc(C)ccn1)(C(F)(F)F)C(F)(F)F | 104%
O=C(CN1CCN(c2ccc(Cl)cc2)CC1)N1CCCC1 | 104%

Structure (SMILES) | binding response (% of control)
C/C(=N\NC(=S)NC(C)C)c1ccc(C(C)(C)C)cc1 | 102%
C=CCc1cccc2cc(C(=O)Nc3ccc(NC(C)=O)cc3)c(=O)oc12 | 102%
Cc1cc(C)n(CC(O)CN(c2ccccc2)S(=O)(=O)c2ccc3ccccc3c2)n1 (stereo not given) | 13.8% (active)
Cc1ccc(NC(=S)N2CCN(c3ncccn3)CC2)cc1C | 104%
COC(=O)c1ccccc1OCC(=O)N1CCN(c2ccc(Cl)cc2)CC1 | 349% [activator] (active)
CCOCCCNC(=O)C(NC(=O)c1ccc(=O)[nH]c1)c1ccc(Cl)cc1 (stereo not given) | 98.1%
C=CCC1(CC=C)CCCN1C(=O)CC1C(=O)NCCN1Cc1ccccc1OC (stereo not given) | 102%
C=CCn1c(=NC(=O)c2ccc(S(=O)(=O)N3CCCC3)cc2)sc2cc(NC(C)=O)ccc21 | 94.5%
COc1ccc(C(=O)COC(=O)c2ccc3ccccc3n2)cc1 | 36.8% (active)
COc1ccc(CNC(=O)C2CCC(CNc3c(N4CCOCC4)c(=O)c3=O)CC2)cc1 (stereo not given) | 106%
CCN(CC)c1ccc(S(=O)(=O)N2CCOCC2)cc1NC(=O)CSc1cccc[n+]1[O-] | 91.7%
O=C(CC1SCCNC1=O)Nc1ccc(Cl)cc1 (stereo not given) | 102%
Cc1ccccc1CC1(CO)CCCN(C(=O)c2cc(-c3ccccc3)no2)C1 (stereo not given) | 110%
CCCCOC(=O)Cn1c(=N)n(CCN(CC)CC)c2ccccc21 | 184% [activator] (active)
N#Cc1nc(-c2ccc(OCc3ccccc3)cc2)oc1NCCCN1CCOCC1 | 100%
Cn1c(CC2Sc3ccccc3NC2=O)nnc1SCC(=O)c1ccc(Cl)cc1 (stereo not given) | 88.2%
COCCCn1c(-c2cccs2)nc2nc3ccccc3nc21 | 103%
COc1ccccc1-n1c(-c2cc(-c3ccco3)[nH]n2)n[nH]c1=S | 7.03% (active)
CCC(C)NC(=O)CN(C1CCCCC1)S(C)(=O)=O (stereo not given) | 99.8%
C=CCN1CC(C)/C(=N\O)CC1C (stereo not given) | 99.6%
CCC(=O)Nc1cccc(C2=NOC3(C2)C[C@@H](C(N)=O)N(C(=O)c2cc([N+](=O)[O-])cc([N+](=O)[O-])c2C)C3)c1 (stereo not given in full) | 96%
COc1cccc2cc(/C(C)=N/NC(=O)c3ccco3)oc12 | 98%
COc1cc(OC)cc(C(=O)NCCSCc2ccco2)c1 | 93.2%

Structure (SMILES) | binding response (% of control)
CS(=O)(=O)c1sc(C(=O)NC(=S)Nc2ccc(OC(F)(F)F)cc2)c2c1C=CCC2 | 113%
CC(=O)NS(=O)(=O)c1ccc(NC(=O)C2C3C=CC(C3)C2C(=O)O)cc1 (stereo not given) | 101%
CCCCCCCN=C(C)c1ccccc1O | 103%
O=C(CN(C(=O)c1csnn1)c1cccc(F)c1)NCc1ccc(F)cc1 | 97.4%
Clc1ccc(C2CC(c3cccs3)n3ncnc3N2)cc1Cl (stereo not given) | 97.8%
COC(=O)CCCC1=CC2=CC(=O)C(C)(OC(=O)c3cccs3)C(=O)C2=CN1c1cccc(C#N)c1 (stereo not given) | 96%
COc1ccc(OC)c(-n2c(-c3ccn[nH]3)n[nH]c2=S)c1 | 96.7%
CC(=O)NC1C(OCc2ccccc2)OC(COC(C)=O)C(OC(C)=O)C1OC(C)=O (stereo not given) | 101%
COCCNC(=S)N/N=C/c1c(C)[nH]c2ccccc12 | 159% [activator] (active)
COc1cc(C(CCN2CCN(c3ccccc3)CC2)c2c(OC)cc(OC)c3ccc(=O)oc23)cc(OC)c1OC (stereo not given) | 101%
CC(=O)Nc1nc(N(C)C)nc(N(C)C)n1 | 14.5% (active)
CC(C(=O)O)n1cnc2sc3c(c2c1=O)CCCC3 (stereo not given) | 94.7%
CCOc1ccccc1NC(=O)CCN1CCN(S(=O)(=O)c2ccc(OC)cc2)CC1 | 97%
Cc1ccc(C(=O)Cc2nnc(C)s2)cc1 | 100%
Cc1ccccc1C1=NC(C(F)(F)F)(C(F)(F)F)c2c(n(-c3ccc(F)cc3)c(=O)[nH]c2=O)N1 | 104%
Cc1ccsc1/C=N/Nc1ccc(Cl)nn1 | 108%
CCOc1cccc(OCCCOc2cccc3cccnc23)c1 | 93%
O=C(CCCCCn1c(=O)[nH]c2ccccc2c1=O)NCCc1c[nH]c2ccccc12 | 100%
COc1ccccc1NC(=O)CCCc1c[nH]c2ccccc12 | 440% [activator] (active)
COc1ccc(Cl)cc1C(=O)NNC(=S)NC(=O)/C=C/c1ccco1 | 104%
CCn1c(=N)n(CC(=O)c2cccc(OC)c2)c2ccccc21 | 98.3%
CC(Oc1ccccc1)C(=O)Nc1oc(-c2ccco2)c(-c2ccco2)c1C#N (stereo not given) | 96.1%
COc1ccc(CC(=O)N/N=C(\C)c2ccccn2)cc1 | 91.7%

Structure (SMILES) | binding response (% of control)
Cc1ccc(C2NC(C(=O)O)CS2)cc1 (stereo not given) | 103%
CCCn1cc(SCC(N)=O)c2ccccc21 | 82.2%
CCOc1ccc(NC(=O)CSc2ncnc3c2sc2ccccc23)cc1 | 103%
Cc1cc(C)cc(N(CC(=O)Nc2c(C)n(C)n(-c3ccccc3)c2=O)S(C)(=O)=O)c1 | -43.6% (active)
COc1cc(NC(=O)CSc2nnc3ccc(-c4ccncc4)nn23)cc(OC)c1 | 98.4%
Cc1cc2nc(C)n(CCCNC(=O)Nc3ccccc3)c2cc1C | 158% [activator] (active)
Cc1nc2cc(NC(=O)NC3CC3)ccc2n1C | 103%
CC(C)=CCc1c(O)c(CC=C(C)C)c2occ(-c3ccc(O)cc3)c(=O)c2c1O | 96.8%
Cc1ccc(N2C(=O)C3C(c4ccccc4)(C2=O)C3(c2ccccc2)c2ccccc2)cc1 (stereo not given) | 8.37% (active)
O=C(O)CCCCCNc1ncnc2ccc(Br)cc12 | 98%
O=C(c1ccc(Br)o1)N(c1ccccn1)C1CCCCC1 | 92.3%
CN(C)c1ccc(/C=N/NC(=O)c2ccc(Cn3cc(Br)cn3)o2)cc1 | 98.7%
O=C(CSC1=NCCS1)Nc1nc(-c2ccccc2)cs1 | 83.7%
CCOC(=O)c1c(C)[nH]c(C2=NNC(=NC(C)COC)SC2)c1C (stereo not given) | 92.4%
CC(=O)c1ccc(S(=O)(=O)N2CCN(C(=O)/C=C/c3ccc4ccccc4n3)CC2)cc1 | 84%
COc1ccccc1NC(=O)C[n+]1ccccc1 | 96%
Cc1cc(=O)n2[nH]c(-c3sccc3-n3c(C)ccc3C)cc2n1 | 50.1% (active)
Cc1ccc2[nH]c(=O)c(CN3CCCCC3)c(-c3ccccc3)c2c1 | 101%
Oc1ccc2ccccc2c1N=Nc1nccs1 | 99.9%
CN1CCN(C(CNS(=O)(=O)c2cccs2)c2cccnc2)CC1 (stereo not given) | 0.16% (active)
N#Cc1nc(COc2ccc(-c3ccccc3)cc2)oc1NCc1cccnc1 | 153% [activator] (active)
